In PubChem BioAssay AID2810 (NMMLSC, 2010) one finds double positive events and percent response (vesicle binding) data, which are given here for 34 compounds.

A short description of this test: modulators of CD8 T cell-vesicle binding, confirmation, cherry-picked primary hits, two concentrations (AID 2810).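 For all read-outs here: lower values mean blocking of vesicle binding.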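 For percent response (vesicle binding): ratio of mean FL2 vesicle stain of CD8+ cells to that row's control.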 Particulars: 2C CD8+ T cell-vesicle binding, flow cytometry; for double positive events: CD8+/vesicle+ events. On the technique in general: A flow cytometer gives signals particle by particle.
[1] abbreviates: at 15.4 µM, stronger effect = lower value.

In all, about 1,200 compounds went through this assay and about 65 (5%) were called active.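 Rule for the calls: active = at either tested dose, response and 90th-percentile vesicle-stain brightness of CD8 cells under set limits and under 9% cells vesicle-bound; inactive = the rest.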 This excerpt belongs to a sample that is enriched for actives.

Turning to `Cc1cccc(C)c1OCc1nnc(NC(=O)CSc2ccc(Cl)cc2)s1`, the double positive events is, setting by setting: (at 7.7 µM) 31.8%; under setting [1], 24.4%. Further, the percent response (vesicle binding) reads like this: under setting [1], 211% (inactive); (response, at 7.7 µM) 221%.
In the same order, the values of `O=C(Nc1ccccc1)N1CCc2c([nH]c3ccccc23)C1C(F)(F)F` (stereo unspecified) are 14%, 38.4%, 145% (inactive) and 187%.
In the case of `CCNC(=O)CSc1nc(-c2ccccc2)cs1`, the double positive events (at 7.7 µM) worked out at 25.1% and the double positive events under setting [1] is 14.3%. Also, the percent response (vesicle binding) by setting is: under setting [1], 215% (inactive); (response, at 7.7 µM) 240%.
For `COc1ccc([C@H]2CC(=O)C=C(/C=C/c3ccccc3)C2)cc1`, in that order: 19.1%, 3.3%, 36.9% (active) and 286%.
Regarding `CCC(C(=O)Nc1ccccc1)c1ccccc1` (stereo unspecified), the double positive events by setting is: (at 7.7 µM) 6.9%; under setting [1], 21.7%. Moreover, the percent response (vesicle binding) runs as follows: under setting [1], 199% (active); (response, at 7.7 µM) 59.2%.
For `NC(=S)N/N=C/c1ccccc1OCCSc1ccc(Cl)cc1`, in that order: 7%, 28%, 262% (inactive) and 76.6%.
Regarding `CCc1ccc(OCc2cnc(Cl)s2)cc1`, the double positive events reads like this: (at 7.7 µM) 11.6%; under setting [1], 16.5%. For the same compound, the percent response (vesicle binding) under setting [1] was 277% (inactive) and the percent response (vesicle binding) (response, at 7.7 µM) came out at 421%.
For `Cc1cc(C)nc(SCCn2c(N3CC(C)OC(C)C3)nc3c2c(=O)n(C)c(=O)n3C)n1` (stereo unspecified), in that order: 12.7%, 28.3%, 226% (inactive) and 172%.
For `COc1cc(CNCCc2ccc(S(N)(=O)=O)cc2)ccc1OCC(=O)N1CCCCC1`, in that order: 11.5%, 19.2%, 229% (inactive) and 370%.
Turning to `CCOc1ccccc1NC(=O)c1ccc(F)c(S(=O)(=O)N2CCC3(CC2)OCCO3)c1`, the double positive events came to 16.8% (at 7.7 µM) and 14.7% under setting [1]. Also, the percent response (vesicle binding) reads like this: under setting [1], 94.2% (inactive); (response, at 7.7 µM) 132%.
For `CCOC(=O)C(c1ccccc1)N1CCN(c2ccc(OC)cc2)CC1` (stereo unspecified), in that order: 13.2%, 29.9%, 388% (inactive) and 255%.
Regarding `O=C(N/N=C/c1cccc(OCc2ccccc2)c1)c1ccc(Br)cc1`, the double positive events reads like this: (at 7.7 µM) 9.6%; under setting [1], 0.9%. The percent response (vesicle binding) was 36% (active) under setting [1] and 128% (response, at 7.7 µM).
In the same order, the values of `CCSc1ncnc2sc(C)c(C)c12` are 7.6%, 17.4%, 318% (inactive) and 354%.
As for `O=C(c1c[nH]c2ccccc12)N1CCN(Cc2ccccc2)CC1`, the double positive events reads like this: (at 7.7 µM) 13.7%; under setting [1], 10.6%. In addition, the percent response (vesicle binding) runs as follows: under setting [1], 47.9% (inactive); (response, at 7.7 µM) 181%.
On to `Cc1cc([N+](=O)[O-])nn1CC(=O)Nc1nccs1`, for which the double positive events (at 7.7 µM) amounted to 35% and the double positive events under setting [1] came to 19.6%. In addition, the percent response (vesicle binding) was 221% (inactive) under setting [1] and 201% (response, at 7.7 µM).
In the same order, the values of `COc1ccc(NC(=S)N2CCN(c3ncccn3)CC2)c(OC)c1` are 30.6%, 14.7%, 195% (inactive) and 246%.
Turning to `O=C(O)CCc1ccc(S(=O)(=O)N2CCOCC2)cc1`, the double positive events is, setting by setting: (at 7.7 µM) 20.5%; under setting [1], 28.7%. The percent response (vesicle binding) was 274% (inactive) under setting [1] and 233% (response, at 7.7 µM).
The compound `COc1ccc(OC)c(C(c2nnnn2CCC(C)C)N2CCN(C(=O)c3ccco3)CC2)c1` (stereo unspecified) came in with a double positive events (at 7.7 µM) of 33.6% and a double positive events under setting [1] of 30.5%. Besides, the percent response (vesicle binding) runs as follows: under setting [1], 242% (inactive); (response, at 7.7 µM) 208%.
For `c1csc(-c2nc3ccccc3[nH]2)c1`, in that order: 38.6%, 18.6%, 255% (inactive) and 233%.
For `CSCCC(NC(=O)c1ccc(=O)n(C)n1)c1nc2ccccc2[nH]1` (stereo unspecified), in that order: 14.9%, 0.9%, 42% (active) and 254%.
In the same order, the values of `O=C1N=C(N2CCOCC2)S/C1=C\c1cccs1` are 8.6%, 6.3%, 248% (inactive) and 332%.
As for `CCOCC(=O)Nc1ccc(S(=O)(=O)N2CCC(c3nc4ccccc4[nH]3)CC2)cc1`, the double positive events runs as follows: (at 7.7 µM) 7.3%; under setting [1], 21.4%. Besides, the percent response (vesicle binding) runs as follows: under setting [1], 156% (inactive); (response, at 7.7 µM) 124%.
`Cc1ccc(/C=N/Nc2ccc(F)cc2F)s1`: the double positive events was found to be 17.7% (at 7.7 µM) and 29.3% under setting [1]. Further, the percent response (vesicle binding) runs as follows: under setting [1], 280% (inactive); (response, at 7.7 µM) 159%.
In the same order, the values of `COc1ccccc1CNC(=O)C1CCC1` are 33.3%, 24.2%, 232% (inactive) and 953%.
Turning to `O=C(NCC1CCCO1)C(=O)NCC(c1ccco1)N1CCN(c2ccc(F)cc2)CC1` (stereo unspecified), the double positive events (at 7.7 µM) was 35.6% and the double positive events under setting [1] is 10.4%. For the same compound, the percent response (vesicle binding) runs as follows: under setting [1], 199% (inactive); (response, at 7.7 µM) 266%.
In the same order, the values of `CCCCn1nc(C(=O)N2CCN(S(=O)(=O)c3ccccc3)CC2)c2ccccc2c1=O` are 16.5%, 2.2%, 57.2% (inactive) and 484%.
Turning to `COc1ccc(S(=O)(=O)N(C)c2ccc(C(=O)NCC3CCCO3)cc2)cc1OC` (stereo unspecified), the double positive events is 21.6% (at 7.7 µM) and 13.3% under setting [1]. Moreover, the percent response (vesicle binding) reads like this: under setting [1], 226% (inactive); (response, at 7.7 µM) 413%.
In the same order, the values of `O=C(OCCOc1cccc(Cl)c1)c1ccc(F)c(S(=O)(=O)N2CCOCC2)c1` are 24.5%, 0.7%, 42.7% (active) and 333%.
Consider `Cc1ccccc1N=C1SC(CC(=O)Nc2ccc3ccccc3c2)C(=O)N1Cc1ccccn1` (stereo unspecified), for which the double positive events runs as follows: (at 7.7 µM) 8.6%; under setting [1], 25.6%. In addition, the percent response (vesicle binding) was 157% (inactive) under setting [1] and 148% (response, at 7.7 µM).
In the case of `Cc1ccc(C(=O)Nc2cccc(-c3cn4ccccc4n3)c2)cc1`, the double positive events runs as follows: (at 7.7 µM) 7.7%; under setting [1], 10.4%. Besides, the percent response (vesicle binding) was 300% (inactive) under setting [1] and 439% (response, at 7.7 µM).
For `CN(Cc1ccccc1)C(=O)c1ccc(NC(=O)Cc2cccc(NC(=O)C3CCCN(C(=O)C4CCC4)C3)c2)cc1` (stereo unspecified), in that order: 7.8%, 4.3%, 54.8% (active) and 219%.
Consider `O=c1[nH]c(CN(CCc2ccccc2)S(=O)(=O)c2ccc(Cl)cc2)nc2ccccc12`, for which the double positive events reads like this: (at 7.7 µM) 9.5%; under setting [1], 16.7%. Moreover, the percent response (vesicle binding) runs as follows: under setting [1], 208% (inactive); (response, at 7.7 µM) 239%.
In the same order, the values of `Cn1nc(-c2ccccc2)c(CSc2ccccc2Cl)c1Cl` are 14.2%, 30.1%, 241% (inactive) and 251%.
Turning to `CC(C)c1ccc(NC(=O)NCc2cccnc2)cc1`, the double positive events runs as follows: (at 7.7 µM) 12%; under setting [1], 22.3%. For the same compound, the percent response (vesicle binding) by setting is: under setting [1], 281% (inactive); (response, at 7.7 µM) 415%.
